Measurements as given in PubChem BioAssay AID687001 (Broad Institute, 2013).
Potency and affinity values are given separately.

Molecular target: Protein S100-A4 (Homo sapiens) (UniProt P26447)
Experiment: human S100A4 peptide interaction inhibition curves – biochemical, fluorescence polarization, cherry-picked hits, dose response (AID 687001);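 also: 0% = DMSO neutral control wells and -100% = TFP positive control wells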
Conditions: FP, S100A4/TAMRA-myosin IIA peptide binding; series mostly up to 11 µM; activity change, negative = inhibition: at the top concentration;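 active = signal-lowering compounds whose fitted half-maximal concentration is at or below twice the top tested dose in every run; inconclusive = runs disagree, flat 30 to 70% inhibition, or poor curve fit; inactive = the rest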

Protein S100-A4 (Homo sapiens), sequence (P26447 whole entry, looked up): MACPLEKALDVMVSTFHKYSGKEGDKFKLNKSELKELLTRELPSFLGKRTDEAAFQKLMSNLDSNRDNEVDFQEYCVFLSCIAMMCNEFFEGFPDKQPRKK

Activity change, negative = inhibition, inactive:
CCCN1C[C@H](C)[C@H](OC)CN(C)C(=O)c2cc(NC(=O)NC3CCCCC3)ccc2OC[C@@H]1C 0.083%, C[C@H](CO)N1C[C@H](C)[C@H](CN(C)Cc2ccncc2)Oc2c(NC(=O)C3CC3)cccc2C1=O 1.1%, CCOc1ccc(C(=O)NC2CCN(C(=O)Nc3ccc(F)cc3)CC2)cc1 2.33%, N#Cc1ccc(-c2ccc([C@@H]3[C@@H](CO)N4C(=O)CN(C(=O)C5CC5)C[C@H]34)cc2)cc1 2.66%, CC(=O)c1c(C)[nH]c(C(=O)OCc2csc(CC(=O)Nc3ccccc3C)n2)c1C 8.31%, CC(C)CC#Cc1ccc([C@@H]2[C@H](CO)N3C(=O)CN(C(=O)c4ccccn4)C[C@@H]23)cc1 1.32%, CO[C@H]1CN(C)C(=O)c2cc(NC(=O)Nc3ccc(C(F)(F)F)cc3)ccc2OC[C@H](C)NC[C@H]1C 2.47%, CCCN1CCCCC(NC(=O)c2c(F)cccc2F)C1=O (stereo not given) 0.997%, O=C1C2C3C=CC(C2C(=O)N1CCO)C1C(=O)N(CCO)C(=O)C31 (stereo not given) -3.48%, Nc1cccc2c(=O)[nH][nH]c(=O)c12 -1.11%, Cc1ccc(N(C)S(=O)(=O)c2ccc3[nH]cc(C(=O)NCCCN4CCOCC4)c(=O)c3c2)cc1C 3.19%, CN1CCCCN2[C@@H](CO)[C@@H](c3ccc(C#CC4(O)CCCC4)cc3)[C@@H]2C1 16.3%, Cc1cccc(-c2oc3ccc(-c4ccc5c(c4)OCO5)cc3c2-c2ccc(OC3CCCCO3)cc2)c1 (stereo not given) 3.18%, COc1cc(S(=O)(=O)NCc2ccccn2)ccc1Cl -0.247%, O=S(=O)(c1ccc(F)cc1)N1C[C@H]2[C@@H](c3ccccc31)[C@H](CO)N2Cc1ccccc1Cl 19.3%
